# Screening data: PubChem, National Center for Advancing Translational Sciences (NCATS)
# RXFP1 agonist: RXFP1 (human) receptor agonism; Q9HBX9; HEK293T-RXFP1 cAMP TR-FRET, 30 min; response scale: percent of porcine relaxin response, buffer zero; Potency, µM (top dose mostly 57.5 µM), inactives show at the top dose activation, usual class: activators; actives 0.3% (n = 370,000); AID 2676; note: potency is the fitted concentration of half-maximal effect; % is set by controls: 0 for no effect and ±100 for the full control effect; nearly all actives have a fitted effect of over 60% in size
# Target sequence (Q9HBX9 whole entry, looked up): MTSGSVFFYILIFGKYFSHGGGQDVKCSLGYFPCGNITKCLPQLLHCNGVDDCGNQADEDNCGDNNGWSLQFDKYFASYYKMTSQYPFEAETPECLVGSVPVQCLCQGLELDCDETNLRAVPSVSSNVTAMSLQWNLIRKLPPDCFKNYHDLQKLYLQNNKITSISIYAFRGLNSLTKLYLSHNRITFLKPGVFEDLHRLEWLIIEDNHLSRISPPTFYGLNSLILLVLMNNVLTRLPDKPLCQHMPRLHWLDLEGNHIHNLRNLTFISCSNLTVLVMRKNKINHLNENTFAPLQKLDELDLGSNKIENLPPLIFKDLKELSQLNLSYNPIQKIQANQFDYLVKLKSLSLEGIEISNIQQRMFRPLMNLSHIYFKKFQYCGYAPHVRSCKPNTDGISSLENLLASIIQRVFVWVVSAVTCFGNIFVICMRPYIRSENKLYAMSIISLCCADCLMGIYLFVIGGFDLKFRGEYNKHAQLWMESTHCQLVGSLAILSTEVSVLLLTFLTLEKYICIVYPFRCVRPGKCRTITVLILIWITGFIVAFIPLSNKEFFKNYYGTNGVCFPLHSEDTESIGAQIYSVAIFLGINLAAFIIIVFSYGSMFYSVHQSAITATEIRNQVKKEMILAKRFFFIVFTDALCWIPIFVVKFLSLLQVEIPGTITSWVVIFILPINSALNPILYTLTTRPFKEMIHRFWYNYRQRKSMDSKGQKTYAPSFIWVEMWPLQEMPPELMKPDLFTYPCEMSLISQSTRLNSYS
#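 cAMP rise read by TR-FRET after 30 min, 37C compound exposure (up to 58 uM) in RXFP1-transfected HEK293 cells with Ro 20174 present. EC50 from Hill-equation fits, with 29 nM porcine relaxin as 100% and buffer as basal.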
# KCNH2 3.1 inh: KCNH2 3.1 (human) potassium channel inhibition; U2OS KCNH2 3.1, thallium flux FluxOr; stronger effect = lower value; activity change, % (tested at about 1.8 µM); actives 0.95% (n = 340,000);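 active = maximum activity change below -70%; inconclusive = maximum activity change from -70% to -50%; inactive = maximum activity change above -50%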;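 note: thallium influx rate constant from kinetic fluorescence after stimulation buffer; % is set by controls: 0 for no effect and ±100 for the full control effect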
#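 Steps: virus added to U2OS suspension (4 h, RT, dark); medium with 10% FBS added, cells plated, 37 C overnight; FluxOr/Red40 loading buffer 45 min RT; stimulation buffer, 2 min kinetic read; rate constant normalized.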
# RXFP1 antagonist: blocks the human relaxin receptor RXFP1; Q9HBX9; actives 0.59% (n = 350,000); HEK293-RXFP1, relaxin-stimulated cAMP HTRF, 30 min; stronger effect = lower value; AID 1259400; activity change, negative = inhibition, % at 57.5 µM;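 active = activity change of -60% or lower, but not beyond a set lower limit; inconclusive = change between -60% and -40%, or beyond the set limit; inactive = change above -40%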; note: % is set by controls: 0 for no effect and ±100 for the full control effect
# PTHR1 agonist: PTHR1 (human) receptor agonism; HEK293 GP2 PTHR1 cells, GloSensor cAMP luminescence, 1 h; Q03431; Potency, µM (top dose mostly 115 µM), for inactives: at the top dose activation, most hits filed as activators; actives 0.075% (n = 410,000); note: potency is the fitted concentration of half-maximal effect; nearly all actives have a fitted effect of over 55% in size
#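 HEK-293-derived GP2 cells expressing PTHR1 and a GloSensor cAMP reporter, 3,000/well, plated overnight, given luciferin plus IBMX (each 0.5 mM as added) for 1 h at 37 °C, then compound for 1 h at 37 °C. Luminescence was read after 15 min at room temperature.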
# hERG WT inh: inhibitors of human wildtype KCNH2 potassium channel; activity change, % at 1.84 µM; actives 0.37% (n = 340,000); Q12809; U2OS, BacMam KCNH2, thallium flux FluxOr; stronger effect = lower value;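 active = maximum activity change below -70%; inconclusive = maximum activity change between -70% and -50%; inactive = maximum activity change above -50%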; note: % is set by controls: 0 for no effect and ±100 for the full control effect
#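 U2OS cells were transduced with wild-type KCNH2 virus (2.03 x 10^8 / mL) for 4 h at room temperature, then cultured overnight at 37 C. Thallium flux was read with FluxOr dye. Rate constants were normalized to DMSO controls.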
# Glioma ERSR ind: inducers of ER stress response in human glioma cells; Potency, µM, for the others: top-dose activation, actives largely listed as activators; U87-MG GRP78 promoter luciferase reporter, 16 h; actives 0.02% (n = 420,000); note: potency is the fitted concentration of half-maximal effect; series mostly up to about 76 µM; % of control where 0% means no effect; nearly all actives have a fitted effect of over 35% in size
#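 Stably transfected U87-MG human glioma cells carrying a GRP78-based luminescent sensor were seeded at 1000 cells/well, pin-dosed with compounds and incubated 16 h. Luciferase reagent was then added, and end-point luminescence was read after 10 min at room temperature.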
# Numbers without * were called inactive; i = inactive; u = inconclusive; x = no result shown; [ ] = dose if it differs, or a comment. Hits are enriched below; roughly 1.4% of the tested compounds scored in any of these assays. Unless noted, calls come from the whole dose curve; as a rule, active = well fitted curve in the direction sought with a large enough effect; inconclusive = small, poorly fitted or top-dose-only effect, or another doubt; inactive = no such curve, though single readings can be large; an effect the other way counts as inactive or inconclusive.
SMILES,RXFP1 agonist,KCNH2 3.1 inh,RXFP1 antagonist,PTHR1 agonist,hERG WT inh,Glioma ERSR ind
N#CC1(NC(=O)CN2C(=O)NC(c3ccccc3)(c3ccccc3)C2=O)CCCC1,0%,-2,-3,i,9,-2%
COc1ccc(N2CCN(CCCNC(=O)c3ccc(CS(=O)(=O)c4ccc(Cl)cc4)o3)CC2)cc1,0%,-99*,-6,-62%,-21,-6%
O=C(C1CCCN(c2ncnc3c2nc2n3CCCCC2)C1)N1CCN(c2cccc(Cl)c2)CC1 (stereo unspecified),4%,-139*,-8,-23%,14,-9%
CCOC(=O)N1CCc2c(sc(NCc3ccc(N(CC)CC)cc3)c2C(=O)Nc2cc(OC)ccc2OC)C1,0%,x,-5,40µM*,x,-4%
CCC(=O)N1N=C(c2ccc(Cl)cc2)CC1c1ccco1 (stereo unspecified),0%,2,-64*,-11%,8,2%
O=S(=O)(/N=S1/CC=CCN1S(=O)(=O)c1ccccc1)c1ccccc1 (stereo unspecified),-1%,-6,-72*,-33%[57.5 µM],-4,-10%
O=C(CN1C(=O)/C(=C/c2ccccc2)SC1=S)NC1C=CS(=O)(=O)C1 (stereo unspecified),0%,27,-16,-2%,-8,1%
CC(C)(C)NS(=O)(=O)c1ccc(OCC(=O)NCC2CCCO2)cc1 (stereo unspecified),0%,-5,23,i,28,-6%
Cc1[nH]c(=S)[nH]c(=O)c1Cc1ccccc1,-1%,4,-63*,i,-11,-1%
COC(=O)c1cc(C(=O)NCCC(C)C)cc([N+](=O)[O-])c1,1%,4,-15,i,-3,-3%
CCCc1c(C)[nH]c2ccc(C(=O)O)cc2c1=S,u,4,43,i,-82*,-4%
COc1ccccc1CCNC(=O)CNC(=O)c1ccc2ccccc2c1,0%,-5,-5,i,5,-4%
CS(=O)(=O)N1CCC(C(=O)Nc2cc(Cl)ccc2Cl)CC1,0%,14,-3,-8%,4,-4%
CCC1CN(C(=O)Nc2cccc3c2CCCC3)c2cc(C)ccc2O1 (stereo unspecified),1%,x,-73*,-3%,x,-1%
CC1(C)NC(=O)N(CCOCCSc2ccccc2)C1=O,2%,-1,11,-25%[57.5 µM],11,0%
CCC(=O)N1CCN(c2ccc(NC(=O)c3c(F)c(F)c(OC)c(F)c3F)cc2)CC1,1%,-7,1,-25%[57.5 µM],-6,0%
COCCN(C/C=C/c1ccccc1)C/C=C/c1ccccc1,2%,-79*,u,i,29,-4%
CC(CCc1ccccc1)NC(=O)c1ccccc1Cl (stereo unspecified),2%,-3,-74*,-24%,-6,2%
N#CCCN(C(=O)COc1ccc(Cl)cc1Cl)c1ccccc1,0%,2,x,-4%,-6,-3%
CC(C)Cn1c(N2CCN(CC(=O)Nc3ccc(Cl)cc3)CC2)nc2ccccc21,-3%,-74*,-4,-32%,-16,-3%
O=C(Nc1ccc(N2CCN(C(=O)c3cccs3)CC2)cc1)c1ccc(F)cc1,0%,-4,-66*,-33%,4,-2%
CCc1ccc(Nc2ccc3nonc3c2[N+](=O)[O-])cc1,x,-159*,-4,-19%,-134*,-1%
COC(=O)CCc1sc(Nc2ccccc2)nc1-c1ccc(OC)cc1,-2%,6,-28,-19%,4,5%
O=c1c2cn[nH]c2nc(SCc2c(F)cccc2F)n1-c1ccc(Cl)cc1,0%,4,-32,-28%,-230*,-3%
O=C1c2[nH]nc(-c3ccccc3O)c2C(c2cccc(O)c2)N1Cc1ccco1 (stereo unspecified),1%,4,-20,i,9,-4%
SMILES,RXFP1 agonist,KCNH2 3.1 inh,RXFP1 antagonist,PTHR1 agonist,hERG WT inh,Glioma ERSR ind
COc1ccccc1NC(=O)COC(=O)CC(C)(C)CC1=NS(=O)(=O)c2ccccc2N1,-1%,-16,-83*,-40%,14,1%
Cc1cccc(Nc2nc(N)c([N+](=O)[O-])c(NCc3ccccc3)n2)c1,1%,-11,16,i,7,10%
O=[N+]([O-])c1ccc(Cl)c(S(=O)(=O)/N=C(/c2ccccc2)N2CCOCC2)c1,-1%,3,-61*,i,-5,-2%
COc1ccc(NC(=O)C2=CC(c3ccc(C)cc3)=NS(=O)(=O)N2C)cc1,0%,-3,-7,i,9,-2%
Cc1cccc(-c2noc(CCCC(=O)NCc3ccco3)n2)c1,-1%,x,1,-26%,x,-5%
O=C(O)c1cc2c(cc1NC(=O)c1c(F)cccc1F)OCCCO2,2%,12,-2,-6%,-17,0%
COc1ccccc1/C=N/NC(=O)c1csc(C)c1C,2%,x,-4,-6%,0,-1%
O=C(Nc1ncc(Cc2ccccc2Cl)s1)C1=NCCN1,1%,2,-10,i,-2,1%
COc1ccc(-n2c(=O)c3ccc(C(=O)NCc4ccc(C)cc4)cc3n(CC(=O)Nc3cccc(F)c3)c2=O)cc1,32µM*,x,x,i,x,-2%
CC(Oc1ccccc1)C(=O)NC1CCCCCCC1 (stereo unspecified),-2%,-4,-15,i,-4,-3%
Cn1c(=O)c(C#N)c(-c2ccccc2)n2cnnc12,3%,7,10,i,-9,2%
Cc1nn(-c2ccccc2)c(N2CCCC2)c1/C=C1\N=C(c2ccc(OC(C)C)cc2)OC1=O,1%,-75*,-1,-7%,-4,-4%
Cc1ccc(S(=O)(=O)N2CCN(c3ccnc4cc(Cl)ccc34)CC2)cc1C,0%,18,-15,-23%,1,-6%
CCOc1ccc(CN2CCC(C(=O)Nc3cccc(-c4ccn[nH]4)c3)CC2)cc1Cl,4%,-5,u,18%,-10,2%
CC1=NN(c2cccc(C(=O)O)c2)C(=O)/C1=C\C=C/c1ccccc1,1%,9,-75*,-40%,-2,-9%
CCN1C(=NCCc2ccc(Br)cc2)N[C@@H](c2ccccc2)[C@H](C(=O)OC)[C@H]1C,3%,-79*,x,-2%,-13,-4%
COc1ccc(/C=C/CN2CCCC(C(=O)c3ccc(OC)c(F)c3)C2)cc1 (stereo unspecified),0%,-90*,-22,-34%,-12,-9%
Cc1ccc(NN2C(=O)C=C(c3ccc(Cl)cc3)C2=O)cc1,2%,-47,-96*,-20%,3,15%
